From the supplement of paper PMC10849652
About 8,800 targets were measured; listed, in parts, are those with a hit and a random draw of the rest. About 0.5% of all pairs of compound and target were hits. Values without a mark were called inactive.

Experiments:
Assay in all cases: log2 fold change, soluble protein after heating vs DMSO (PISA); higher = thermal stabilisation; K562 lysate, 10 uM; active = over 0.2 and 3.5 SD of the protein, either way, in both replicates (recomputed)
[1] = compound: CCCS(=O)(=O)Nc1ccc(F)c(C(=O)c2c[nH]c3ncc(-c4ccc(Cl)cc4)cc23)c1F [vemurafenib]
In short: (§1)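 A 30 min treatment with 10 μM compound was applied to crude K562 extract at 1 mg/mL protein in PBS pH 7.4 with 1 mM MgCl2. Heating for 3 min spanned 48°C-58°C, after which aliquots were pooled, adjusted to 0.5% NP-40 at 4°C and spun at 21,000xg for 90 min. TMTpro 16plex LC-MS/MS of the supernatant, with channel sums equalised, gave values recorded as log-two fold change in thermal stability against solvent controls, from duplicates.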

[2] = compound: CCCS(=O)(=O)Nc1ccc(F)c(C(=O)c2c[nH]c3ncc(Cl)cc23)c1F
In short: as §1

[3] = compound: CCN(CCCOc1ccc2c(Nc3cc(CC(=O)Nc4cccc(F)c4)[nH]n3)ncnc2c1)CCOP(=O)(O)O [barasertib]
In short: as §1

[4] = compound: CC[C@@H]1C(=O)N(C)c2cnc(Nc3ccc(C(=O)NC4CCN(C)CC4)cc3OC)nc2N1C1CCCC1
In short: as §1

[5] = compound: CC[C@@H]1C(=O)N(C)c2cnc(Nc3ccc(C(=O)N[C@H]4CC[C@H](N5CCN(CC6CC6)CC5)CC4)cc3OC)nc2N1C(C)C [volasertib]
In short: as §1

[6] = compound: CCn1c(C(=O)N(C2CC2)C2CC2)cc2c3c(ncn3C)c(Nc3cc(C)n(C)n3)nc21
In short: as §1

[7] = compound: CCn1cc(-c2ccnc3[nH]c(-c4cccc(CN(C)C)c4)cc23)c(-c2ccc(NC(=O)N(C)C)cc2)n1
In short: as §1

[8] = compound: CN1CCC(CNc2ccc3ncc(-c4cccc(OC(F)(F)F)c4)n3n2)CC1
In short: as §1

[9] = compound: CN1CCN(CCOc2cc(OC3CCOCC3)c3c(Nc4c(Cl)ccc5c4OCO5)ncnc3c2)CC1 [saracatinib]
In short: as §1

[10] = compound: CN1CCN(c2nc(C3=C(c4c[nH]c5ccccc45)C(=O)NC3=O)c3ccccc3n2)CC1 [sotrastaurin]
In short: as §1

Sequence of UniProt Q8NB46 (Q8NB46 whole entry, looked up): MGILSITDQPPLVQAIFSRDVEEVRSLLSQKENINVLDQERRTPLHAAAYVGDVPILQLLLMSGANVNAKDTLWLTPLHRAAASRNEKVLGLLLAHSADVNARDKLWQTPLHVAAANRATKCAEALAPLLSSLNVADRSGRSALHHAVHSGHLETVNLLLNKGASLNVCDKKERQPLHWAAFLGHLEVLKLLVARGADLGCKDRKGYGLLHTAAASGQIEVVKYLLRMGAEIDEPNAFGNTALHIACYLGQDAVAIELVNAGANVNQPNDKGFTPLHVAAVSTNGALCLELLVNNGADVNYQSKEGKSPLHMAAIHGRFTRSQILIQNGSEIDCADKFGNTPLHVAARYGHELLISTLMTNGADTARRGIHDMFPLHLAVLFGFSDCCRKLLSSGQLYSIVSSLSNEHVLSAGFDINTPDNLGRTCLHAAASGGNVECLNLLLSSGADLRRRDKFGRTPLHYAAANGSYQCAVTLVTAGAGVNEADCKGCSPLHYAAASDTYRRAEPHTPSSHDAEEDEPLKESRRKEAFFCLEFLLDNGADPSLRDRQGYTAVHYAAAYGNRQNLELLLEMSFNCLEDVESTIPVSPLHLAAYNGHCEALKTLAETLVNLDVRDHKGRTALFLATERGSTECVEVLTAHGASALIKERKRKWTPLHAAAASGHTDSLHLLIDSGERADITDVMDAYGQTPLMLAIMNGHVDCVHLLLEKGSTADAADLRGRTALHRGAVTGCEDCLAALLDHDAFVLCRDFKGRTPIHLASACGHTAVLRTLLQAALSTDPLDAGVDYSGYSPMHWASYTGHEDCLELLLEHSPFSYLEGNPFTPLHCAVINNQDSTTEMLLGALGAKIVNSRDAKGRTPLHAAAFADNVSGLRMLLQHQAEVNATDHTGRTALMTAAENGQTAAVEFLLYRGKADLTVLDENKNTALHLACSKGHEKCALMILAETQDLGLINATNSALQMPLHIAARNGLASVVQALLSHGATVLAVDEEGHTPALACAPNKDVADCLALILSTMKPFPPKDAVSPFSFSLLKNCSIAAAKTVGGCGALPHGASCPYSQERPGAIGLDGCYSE
Sequence of UniProt O43865 (O43865 whole entry, looked up): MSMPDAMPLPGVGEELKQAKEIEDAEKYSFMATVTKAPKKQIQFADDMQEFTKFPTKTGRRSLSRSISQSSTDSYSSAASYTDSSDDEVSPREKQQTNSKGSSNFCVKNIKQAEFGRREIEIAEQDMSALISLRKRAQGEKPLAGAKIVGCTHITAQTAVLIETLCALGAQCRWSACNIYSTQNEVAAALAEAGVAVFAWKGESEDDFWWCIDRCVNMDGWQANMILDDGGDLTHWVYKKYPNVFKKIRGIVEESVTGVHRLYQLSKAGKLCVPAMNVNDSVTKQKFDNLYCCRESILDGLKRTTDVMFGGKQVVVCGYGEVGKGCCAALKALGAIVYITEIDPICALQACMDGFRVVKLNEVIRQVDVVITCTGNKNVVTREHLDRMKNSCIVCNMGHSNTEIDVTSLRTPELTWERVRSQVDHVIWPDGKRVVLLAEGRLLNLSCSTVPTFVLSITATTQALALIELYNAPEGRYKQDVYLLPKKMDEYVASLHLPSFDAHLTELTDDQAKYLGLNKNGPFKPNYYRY
Sequence of UniProt P35573 (P35573 whole entry, looked up): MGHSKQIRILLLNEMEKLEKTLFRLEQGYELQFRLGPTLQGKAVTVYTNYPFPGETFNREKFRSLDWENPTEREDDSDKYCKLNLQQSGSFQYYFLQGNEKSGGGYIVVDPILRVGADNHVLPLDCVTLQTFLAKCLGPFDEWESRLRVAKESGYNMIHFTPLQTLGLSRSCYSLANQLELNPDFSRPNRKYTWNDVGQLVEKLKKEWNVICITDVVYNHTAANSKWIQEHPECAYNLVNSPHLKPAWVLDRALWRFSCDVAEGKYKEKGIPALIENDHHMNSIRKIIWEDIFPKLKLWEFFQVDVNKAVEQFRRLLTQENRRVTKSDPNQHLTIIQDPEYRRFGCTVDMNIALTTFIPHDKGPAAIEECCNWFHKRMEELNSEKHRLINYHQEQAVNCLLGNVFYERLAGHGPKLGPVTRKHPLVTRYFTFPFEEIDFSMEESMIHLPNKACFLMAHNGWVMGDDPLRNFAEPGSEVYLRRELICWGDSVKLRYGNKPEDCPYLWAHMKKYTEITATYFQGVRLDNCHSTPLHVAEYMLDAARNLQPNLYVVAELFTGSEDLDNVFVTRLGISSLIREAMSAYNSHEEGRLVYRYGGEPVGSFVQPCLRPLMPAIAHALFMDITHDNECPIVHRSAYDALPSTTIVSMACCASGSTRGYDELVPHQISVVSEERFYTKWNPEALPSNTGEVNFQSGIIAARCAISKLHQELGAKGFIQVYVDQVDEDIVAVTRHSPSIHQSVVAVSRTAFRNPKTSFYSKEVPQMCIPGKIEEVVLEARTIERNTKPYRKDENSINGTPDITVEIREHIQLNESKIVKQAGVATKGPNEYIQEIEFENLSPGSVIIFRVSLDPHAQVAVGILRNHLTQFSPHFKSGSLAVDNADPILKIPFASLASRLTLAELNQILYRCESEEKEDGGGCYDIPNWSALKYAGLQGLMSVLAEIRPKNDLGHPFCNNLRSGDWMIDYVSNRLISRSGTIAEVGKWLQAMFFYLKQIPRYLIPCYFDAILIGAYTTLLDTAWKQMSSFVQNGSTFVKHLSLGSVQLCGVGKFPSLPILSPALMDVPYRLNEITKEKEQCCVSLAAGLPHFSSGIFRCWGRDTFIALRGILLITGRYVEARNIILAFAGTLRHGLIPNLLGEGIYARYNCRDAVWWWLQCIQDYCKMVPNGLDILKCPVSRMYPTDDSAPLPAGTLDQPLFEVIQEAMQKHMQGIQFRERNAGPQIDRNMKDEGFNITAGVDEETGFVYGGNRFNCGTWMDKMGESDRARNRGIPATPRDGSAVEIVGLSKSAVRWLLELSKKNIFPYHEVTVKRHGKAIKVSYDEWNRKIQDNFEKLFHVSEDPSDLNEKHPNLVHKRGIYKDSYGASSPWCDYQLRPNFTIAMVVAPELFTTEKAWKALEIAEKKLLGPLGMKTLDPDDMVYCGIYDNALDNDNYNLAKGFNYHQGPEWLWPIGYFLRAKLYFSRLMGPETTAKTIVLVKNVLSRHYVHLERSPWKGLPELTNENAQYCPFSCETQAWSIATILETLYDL
Sequence of UniProt Q9Y303 (Q9Y303 whole entry, looked up): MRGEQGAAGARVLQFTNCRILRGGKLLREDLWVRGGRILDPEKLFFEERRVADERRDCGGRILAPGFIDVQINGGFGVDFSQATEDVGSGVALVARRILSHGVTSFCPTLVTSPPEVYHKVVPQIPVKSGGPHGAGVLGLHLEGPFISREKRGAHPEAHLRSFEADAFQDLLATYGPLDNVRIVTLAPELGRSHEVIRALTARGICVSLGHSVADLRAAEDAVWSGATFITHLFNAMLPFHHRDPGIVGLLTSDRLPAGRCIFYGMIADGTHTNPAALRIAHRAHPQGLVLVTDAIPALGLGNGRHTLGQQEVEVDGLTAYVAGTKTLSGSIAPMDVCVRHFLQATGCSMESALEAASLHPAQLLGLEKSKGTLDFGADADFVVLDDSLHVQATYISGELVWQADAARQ
Sequence of UniProt P31749 (P31749 whole entry, looked up): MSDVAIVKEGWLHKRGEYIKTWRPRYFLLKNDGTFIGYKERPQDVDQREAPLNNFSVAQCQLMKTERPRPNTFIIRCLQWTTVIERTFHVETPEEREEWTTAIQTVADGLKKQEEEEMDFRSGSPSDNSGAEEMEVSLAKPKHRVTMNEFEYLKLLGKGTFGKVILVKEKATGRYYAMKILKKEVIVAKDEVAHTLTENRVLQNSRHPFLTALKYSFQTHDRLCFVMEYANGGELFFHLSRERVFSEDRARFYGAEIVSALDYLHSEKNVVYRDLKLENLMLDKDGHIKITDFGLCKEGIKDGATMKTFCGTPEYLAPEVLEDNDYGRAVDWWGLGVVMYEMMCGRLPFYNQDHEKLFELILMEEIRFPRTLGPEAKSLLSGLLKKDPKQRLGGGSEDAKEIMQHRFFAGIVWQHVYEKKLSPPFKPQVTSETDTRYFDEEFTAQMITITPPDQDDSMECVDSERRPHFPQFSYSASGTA
Sequence of UniProt Q96NW4 (Q96NW4 whole entry, looked up): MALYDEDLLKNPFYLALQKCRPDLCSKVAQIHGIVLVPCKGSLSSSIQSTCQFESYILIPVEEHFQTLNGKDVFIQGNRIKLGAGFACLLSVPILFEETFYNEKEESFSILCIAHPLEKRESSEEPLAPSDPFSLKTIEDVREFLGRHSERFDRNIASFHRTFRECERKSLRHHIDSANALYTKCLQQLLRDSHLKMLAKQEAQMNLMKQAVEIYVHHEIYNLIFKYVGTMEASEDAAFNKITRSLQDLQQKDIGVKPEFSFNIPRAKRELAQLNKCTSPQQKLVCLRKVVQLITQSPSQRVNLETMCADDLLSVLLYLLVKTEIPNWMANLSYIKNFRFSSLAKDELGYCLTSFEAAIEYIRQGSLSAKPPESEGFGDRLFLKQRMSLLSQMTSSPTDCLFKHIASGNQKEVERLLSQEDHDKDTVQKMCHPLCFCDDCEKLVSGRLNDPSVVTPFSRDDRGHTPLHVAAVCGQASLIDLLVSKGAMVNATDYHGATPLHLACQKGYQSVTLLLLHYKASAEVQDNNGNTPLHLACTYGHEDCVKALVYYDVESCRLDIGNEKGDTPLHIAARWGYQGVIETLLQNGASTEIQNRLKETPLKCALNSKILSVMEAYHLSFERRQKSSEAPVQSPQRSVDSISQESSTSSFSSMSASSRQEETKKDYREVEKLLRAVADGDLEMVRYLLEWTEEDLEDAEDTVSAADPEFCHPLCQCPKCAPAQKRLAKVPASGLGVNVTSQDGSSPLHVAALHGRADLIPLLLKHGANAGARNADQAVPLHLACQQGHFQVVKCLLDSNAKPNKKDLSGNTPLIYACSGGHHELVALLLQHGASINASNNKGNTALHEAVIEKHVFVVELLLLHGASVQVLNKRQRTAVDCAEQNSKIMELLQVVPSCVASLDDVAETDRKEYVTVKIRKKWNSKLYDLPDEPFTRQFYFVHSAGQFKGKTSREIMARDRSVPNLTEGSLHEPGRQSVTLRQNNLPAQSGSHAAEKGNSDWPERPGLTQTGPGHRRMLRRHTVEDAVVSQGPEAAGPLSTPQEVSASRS

| Target | log2 fold change [1] | log2 fold change [2] | log2 fold change [3] | log2 fold change [4] | log2 fold change [5] | log2 fold change [6] | log2 fold change [7] | log2 fold change [8] | log2 fold change [9] | log2 fold change [10] |
| --- | --- | --- | --- | --- | --- | --- | --- | --- | --- | --- |
| AGL (UniProt P35573) | -0.014 | 0.002 | -0.015 | -0.063 | -0.058 | 0.013 | 0.131 | -0.083 | 0.013 | 0.049 |
| ALDH1L2 (UniProt Q3SY69) | -0.084 | -0.026 | 0.002 | -0.006 | -0.045 | 0.007 | -0.089 | -0.014 | -0.002 | 0.013 |
| AGO4 (UniProt Q9HCK5) | 0.033 | 0.003 | 0.04 | -0.003 | 0.017 | -0.003 | 0.036 | 0.041 | -0.011 | -0.021 |
| AIMP1 isoform 2 (UniProt Q12904) | 0.001 | 0.018 | 0.015 | -0.036 | -0.057 | 0.025 | -0.024 | -0.081 | 0.023 | -0.001 |
| ARL1 (UniProt P40616) | 0.046 | 0.007 | -0.031 | 0.03 | -0.066 | -0.04 | -0.101 | -0.005 | -0.005 | 0.042 |
| AKT1 (UniProt P31749) | 0.071 | 0.011 | -0.023 | -0.019 | -0.026 | -0.031 | -0.068 | 0.055 | 0.055 | 0.051 |
| ANKRD52 (UniProt Q8NB46) | -0.052 | 0.032 | 0.029 | -0.019 | 0.097 | 0.063 | 0.061 | -0.015 | -0.022 | -0.008 |
| AMDHD2 isoform 3 (UniProt Q9Y303) | 0.009 | 0.019 | -0.021 | 0.003 | 0.015 | -0.024 | -0.031 | 0.005 | -0.007 | 0.019 |
| ACBD6 (UniProt Q9BR61) | 0.028 | 0.035 | -0.006 | -0.025 | -0.082 | 0.013 | -0.009 | 0.006 | -0.015 | 0.014 |
| ANKRD27 (UniProt Q96NW4) | -0.016 | 0.006 | 0.043 | 0.01 | -0.075 | 0.001 | -0.042 | -0.073 | 0.054 | -0.002 |
| AHCYL1 (UniProt O43865) | 0.018 | 0.021 | -0.001 | 0.001 | -0.073 | -0.021 | -0.055 | -0.012 | -0.021 | 0.006 |
| ACAA1 (UniProt P09110) | 0.034 | 0.033 | -0.027 | 0.006 | 0.036 | 0.001 | -0.049 | 0.039 | 0.002 | -0.004 |
| ANKRD30B (UniProt Q9BXX2) | 0.136 | 0.024 | 0.047 | 0.012 | 0.003 | -0.055 | -0.755 (active) | 0.281 | 0.04 | – |
